The source made the active and inactive calls.

The source of these data is PubChem BioAssay.

For one assay, the target named is Albumin (Bos taurus) (UniProt P02769). Description: bovine serum albumin binders on microarray, profiling panel, artefact control for SMM control protein annotation, biochemical, small-molecule microarray, Alexa647 label, 635/667 nm fluorescence (AID 1118).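 Also: score merges 667 nm emission intensity and signal-to-noise per printed compound spot.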 As to conditions: BSA-A647 binding, fluorescence 635 nm, higher = more signal.
Sequence of Albumin (Bos taurus) (P02769 whole entry, looked up): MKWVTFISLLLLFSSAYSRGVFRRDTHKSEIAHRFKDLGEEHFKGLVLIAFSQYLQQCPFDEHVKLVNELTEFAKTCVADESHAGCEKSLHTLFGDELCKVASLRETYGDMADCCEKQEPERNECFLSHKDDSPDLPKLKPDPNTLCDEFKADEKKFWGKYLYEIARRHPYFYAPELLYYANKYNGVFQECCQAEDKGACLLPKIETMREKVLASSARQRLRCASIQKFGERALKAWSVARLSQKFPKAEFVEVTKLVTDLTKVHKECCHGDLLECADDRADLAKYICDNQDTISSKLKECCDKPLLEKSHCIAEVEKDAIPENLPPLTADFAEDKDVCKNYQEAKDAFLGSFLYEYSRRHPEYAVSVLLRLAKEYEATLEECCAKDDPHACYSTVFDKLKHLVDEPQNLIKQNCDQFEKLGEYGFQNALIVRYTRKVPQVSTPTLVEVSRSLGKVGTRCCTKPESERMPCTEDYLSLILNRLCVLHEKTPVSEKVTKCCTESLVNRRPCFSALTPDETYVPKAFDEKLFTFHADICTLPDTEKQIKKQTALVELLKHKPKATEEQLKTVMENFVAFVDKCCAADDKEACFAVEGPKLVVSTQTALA
A short description of assay [1]: small-molecule microarray binders of probe aXIP, primary screen, biochemical, NeuroSMM set, 635/667 nm fluorescence (AID 1119).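 Also: probe is the protein aXip251-270 applied at 1 µg/mL to compound-printed slides; binding of probe to printed compounds measured as 667 nm fluorescence plus signal to noise.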 As to conditions: higher = more signal, called active from +8 up or from −8 down.
Assay [2] can be described thus: small-molecule binders of probe aNOTCH3, primary screen, biochemical, small-molecule microarray, 635/667 nm fluorescence (AID 1120).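 Also: probe is a biotin-tagged antibody raised against NOTCH3 rather than NOTCH3 protein; score merges spot fluorescence near 667 nm with spot signal to noise.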 As to conditions: higher = more signal.
Assay [3] can be described thus: small-molecule binders of probe aNOTCH2, primary screen, biochemical, small-molecule microarray, 635/667 nm fluorescence (AID 1121).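 Also: score merges feature fluorescence read at 667 nm with its signal to noise.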 As to conditions: higher = more signal.
Assay [4] concerns the target Carbonic anhydrase 2 (Homo sapiens) (UniProt P00918). Description: CAII small-molecule binders, profiling panel, biochemical, small-molecule microarray, Alexa647-labelled CAII (AID 1122). As to conditions: CAII-A647 binding fluorescence, higher = more signal.
Assay [5] can be described thus: COS7 lysate on small-molecule microarray, probe aHis, 635 nm (AID 1123).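 Also: z-score combines 667nm fluorescence intensity with signal-to-noise per printed compound spot.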 As to conditions: COS7 cell lysate, fluorescence, higher = more signal.
Assay [6] is described as follows: compound binding in COS7 lysate, probe aLAP1, primary screen, cell lysate, small-molecule microarray (AID 1124).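 Also: lysate comes from COS7 cells expressing LAP1 and is applied at 0.3 µg/mL; score merges spot fluorescence near 667 nm with signal-to-noise over triplicate slides.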 As to conditions: probe aLAP1, fluorescence, higher = more signal.
The subject of another assay is Sam68 (KHDRBS1). Description: Sam68 small-molecule binders, primary screen, biochemical, small-molecule microarray, 635 nm fluorescence (AID 1125).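 Also: score merges 667 nm channel intensity with signal to noise over triplicate slides.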 As to conditions: small-molecule microarray binding, higher = more signal.
Assay [7] has as its system Chordin-like protein 2 (CHRDL2). Description: CHRDL2 small-molecule binders, primary screen, biochemical, small-molecule microarray, 635 nm fluorescence (AID 1126).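 Also: printed compound slides probed with Chrdl2 protein at 4 µg/mL for 1 h at 4 C; score merges 667 nm emission intensity with signal to noise over three replicate slides.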 As to conditions: small-molecule microarray binding, fluorescence 635 nm; higher = more signal.
Assay [8] concerns the target Concanavalin-A (Canavalia ensiformis) (UniProt P02866). Description: ConA small-molecule binders, primary screen, artefact control for SMM control protein annotation, biochemical, small-molecule microarray, Alexa647 label, 635 nm (AID 1127).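 Also: z combines 667 nm emission intensity with signal-to-noise across three replicate slides.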 As to conditions: ConA-A647 binding fluorescence, higher = more signal.
Assay [9] can be described thus: anti-His antibody binders, primary screen, artefact control for SMM control protein annotation, biochemical, small-molecule microarray, 635 nm fluorescence (AID 1128).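 Also: score merges feature fluorescence with signal-to-noise for each printed compound spot.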 As to conditions: anti-His Alexa647 antibody binding, higher = more signal.
Assay [10] deals with Human papillomavirus type 1a E7 protein (residues 1-88). Description: HPV1a E7 small-molecule binders, primary screen, biochemical, small-molecule microarray, residues 1-88, 635 nm (AID 1129). As to conditions: small-molecule microarray binding, fluorescence 635 nm; higher = more signal.
Assay [11] deals with Focal adhesion kinase 1 (Homo sapiens) (UniProt Q05397). Description: small-molecule microarray binders of FAK, primary screen, biochemical, 635/667 nm fluorescence, BSA, DTT (AID 1130).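 Also: composite of spot emission at 667 nm and signal to noise over triplicate slides.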 As to conditions: PTK2 binding, 635 nm fluorescence, higher = more signal.
Sequence of Focal adhesion kinase 1 (Homo sapiens) (Q05397 whole entry, looked up): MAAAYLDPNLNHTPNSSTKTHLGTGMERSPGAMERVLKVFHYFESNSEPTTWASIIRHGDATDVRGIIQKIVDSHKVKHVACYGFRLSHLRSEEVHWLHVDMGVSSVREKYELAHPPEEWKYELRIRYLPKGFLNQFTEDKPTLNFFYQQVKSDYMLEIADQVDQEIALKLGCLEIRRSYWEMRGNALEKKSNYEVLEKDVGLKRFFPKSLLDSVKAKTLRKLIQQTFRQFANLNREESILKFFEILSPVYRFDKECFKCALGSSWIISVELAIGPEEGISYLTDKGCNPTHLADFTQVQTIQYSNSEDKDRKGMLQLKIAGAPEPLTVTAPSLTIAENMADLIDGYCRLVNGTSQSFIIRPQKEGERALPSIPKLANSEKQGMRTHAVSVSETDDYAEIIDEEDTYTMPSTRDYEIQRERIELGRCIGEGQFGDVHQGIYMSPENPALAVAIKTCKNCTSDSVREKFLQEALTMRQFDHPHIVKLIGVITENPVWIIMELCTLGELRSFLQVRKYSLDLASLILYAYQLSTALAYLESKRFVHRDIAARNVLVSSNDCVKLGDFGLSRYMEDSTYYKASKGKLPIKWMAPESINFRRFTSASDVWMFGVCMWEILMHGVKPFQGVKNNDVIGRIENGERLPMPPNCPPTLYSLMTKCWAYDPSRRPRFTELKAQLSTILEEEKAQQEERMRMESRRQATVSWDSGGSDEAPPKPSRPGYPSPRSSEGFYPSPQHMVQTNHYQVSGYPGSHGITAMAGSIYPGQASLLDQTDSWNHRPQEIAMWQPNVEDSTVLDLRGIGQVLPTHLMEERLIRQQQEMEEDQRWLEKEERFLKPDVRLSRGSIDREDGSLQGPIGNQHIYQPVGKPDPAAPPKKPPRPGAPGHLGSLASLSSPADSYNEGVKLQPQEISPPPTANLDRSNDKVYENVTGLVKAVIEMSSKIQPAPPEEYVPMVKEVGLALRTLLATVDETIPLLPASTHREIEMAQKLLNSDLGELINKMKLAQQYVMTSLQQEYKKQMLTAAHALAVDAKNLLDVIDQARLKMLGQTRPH
Assay [12] deals with Fibrinogen (Alexa647-labelled). Description: fibrinogen binders on compound microarrays, profiling panel, artefact control for SMM control-protein annotation, biochemical, small-molecule microarray, 635/667 nm fluorescence (AID 1131).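 Also: z-score merges 667 nm fluorescence with per-spot signal-to-noise over triplicate slides.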 As to conditions: fibrinogen-A647 binding fluorescence, higher = more signal.
In assay [13] the target is Follistatin (Homo sapiens) (UniProt P19883). Description: follistatin binders on small-molecule microarrays, primary screen, biochemical, small-molecule microarray, 635/667 nm fluorescence (AID 1132). As to conditions: FST binding, 635 nm fluorescence, higher = more signal.
Sequence of Follistatin (Homo sapiens) (P19883 whole entry, looked up): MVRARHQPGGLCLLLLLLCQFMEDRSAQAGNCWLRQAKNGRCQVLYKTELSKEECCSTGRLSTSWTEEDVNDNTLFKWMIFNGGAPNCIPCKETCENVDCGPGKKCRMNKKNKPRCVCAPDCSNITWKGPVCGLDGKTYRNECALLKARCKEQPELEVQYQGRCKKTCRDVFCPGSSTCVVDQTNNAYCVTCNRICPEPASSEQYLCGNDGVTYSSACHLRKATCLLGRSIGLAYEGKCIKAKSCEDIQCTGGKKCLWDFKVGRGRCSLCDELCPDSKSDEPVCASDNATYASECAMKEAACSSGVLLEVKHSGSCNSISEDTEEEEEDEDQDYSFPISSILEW
Assay [14] has as its target Fibroblast growth factor 2 (Homo sapiens) (UniProt P09038). Description: FGF2 binders on small-molecule microarrays, primary screen, biochemical, small-molecule microarray, 635/667 nm fluorescence (AID 1133). As to conditions: small-molecule microarray binding, FGF2, fluorescence 635/667; higher = more signal.
Assay [15] can be described thus: mitochondrial membrane potential change in A549 cells, profiling panel, cell-based, JC-1 fluorescence, basal, 24 h, 100 nL (AID 1138).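 Also: A549 lung adenocarcinoma cells under basal conditions with no added stimulus; test concentration not given here.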 As to conditions: higher = more signal.
A further assay has as its system Lefty1. Description: Lefty1 binders on small-molecule microarrays, primary screen, biochemical, small-molecule microarray, 635/667 nm fluorescence (AID 1139). As to conditions: small-molecule microarray binding, fluorescence 635/667; higher = more signal.
The test system of assay [16] is wheat germ agglutinin (Triticum aestivum), Alexa647-labelled. Description: wheat germ agglutinin binders on compound microarrays, profiling panel, artefact control for SMM control-protein annotation, biochemical, small-molecule microarray, 635/667 nm fluorescence (AID 1140).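 Also: score merges 667 nm feature emission with signal to noise over triplicate slides.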 As to conditions: WGA-A647 binding, 635 nm fluorescence, higher = more signal.
Assay [17] has as its target Luciferin 4-monooxygenase (Photinus pyralis) (UniProt P08659). Description: firefly luciferase enzyme inhibitors, primary screen, biochemical, luminescence, purified enzyme, 2006 set (AID 1141).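 Also: cell-free assay with purified firefly luciferase at 100 ng per well in PBS; test concentration not given here.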 As to conditions: SteadyGlo luminescence, 30 min, higher = more signal, called active from +8 up or from −8 down.

Sequence of Luciferin 4-monooxygenase (Photinus pyralis) (P08659 whole entry, looked up): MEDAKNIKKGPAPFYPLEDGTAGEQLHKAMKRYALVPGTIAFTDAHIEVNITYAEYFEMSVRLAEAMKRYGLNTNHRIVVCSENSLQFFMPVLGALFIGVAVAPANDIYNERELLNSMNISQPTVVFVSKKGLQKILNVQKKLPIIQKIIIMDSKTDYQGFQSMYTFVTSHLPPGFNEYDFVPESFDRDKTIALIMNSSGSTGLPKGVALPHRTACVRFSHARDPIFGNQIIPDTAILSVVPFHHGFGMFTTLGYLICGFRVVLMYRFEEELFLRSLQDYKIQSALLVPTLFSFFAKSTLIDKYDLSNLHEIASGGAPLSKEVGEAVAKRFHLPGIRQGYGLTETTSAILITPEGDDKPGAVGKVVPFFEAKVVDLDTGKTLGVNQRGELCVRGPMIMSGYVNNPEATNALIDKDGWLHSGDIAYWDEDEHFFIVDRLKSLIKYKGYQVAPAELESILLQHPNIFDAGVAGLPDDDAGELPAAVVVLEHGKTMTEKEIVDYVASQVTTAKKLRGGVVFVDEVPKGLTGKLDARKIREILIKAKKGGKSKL
Sequence of Concanavalin-A (Canavalia ensiformis) (P02866 whole entry, looked up): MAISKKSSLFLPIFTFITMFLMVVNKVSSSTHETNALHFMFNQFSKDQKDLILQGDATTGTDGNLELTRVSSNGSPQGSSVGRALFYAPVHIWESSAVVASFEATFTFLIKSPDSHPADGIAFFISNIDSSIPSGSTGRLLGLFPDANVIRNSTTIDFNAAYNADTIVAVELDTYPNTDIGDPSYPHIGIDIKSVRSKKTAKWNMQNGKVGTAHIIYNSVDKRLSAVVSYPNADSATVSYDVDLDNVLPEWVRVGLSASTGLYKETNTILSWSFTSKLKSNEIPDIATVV
Sequence of Fibroblast growth factor 2 (Homo sapiens) (P09038 whole entry, looked up): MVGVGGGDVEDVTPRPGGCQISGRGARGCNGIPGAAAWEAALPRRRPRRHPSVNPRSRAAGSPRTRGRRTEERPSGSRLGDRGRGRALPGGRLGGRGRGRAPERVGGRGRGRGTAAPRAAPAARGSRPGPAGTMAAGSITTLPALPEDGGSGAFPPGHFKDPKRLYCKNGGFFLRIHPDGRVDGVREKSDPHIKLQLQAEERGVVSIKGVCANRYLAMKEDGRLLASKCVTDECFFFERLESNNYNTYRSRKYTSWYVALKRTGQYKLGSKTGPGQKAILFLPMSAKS

With `O=C1O[C@@H](c2ccccc2)[C@@H](c2ccccc2)N2[C@@H](c3ccc(OCCO)cc3)[C@]3(C(=O)Nc4ccc(C#CCCO)cc43)[C@@H](C(=O)N3CCCCCCC3)[C@H]12`, the composite z-score amounted to 0.259 in the assay with Albumin (Bos taurus); 1.66 in assay [2]; 0.745 in assay [3]; 0.896 in assay [4]; 3.6 in [5]; 1.02 in assay [6]. In addition, the composite z-score in the assay on Sam68 (KHDRBS1) turned out to be 1.3; in assay [7], 1.25; in assay [8], 1.15; in assay [9], 1.86; in [10], 1.17; in assay [11], 0.782. The composite z-score was 0.965 in assay [12]; 1.39 in [13]; 0.585 in assay [14]; 1.56 with Lefty1; 1.35 in [16]. Moreover, the composite Z-score in assay [1] is 7.58 (inactive). The z-score in assay [15] is -0.287; in [17] it was -1.62 (inactive).
For `COc1ccccc1CN1C(=O)c2ccccc2[C@@H](C(=O)NCC(F)(F)F)[C@@H]1c1ccc(CO)cc1`, the composite z-score with Albumin (Bos taurus) is 0.522; in [2], -0.15; in assay [3], -0.167; in assay [4], 0.595; in assay [5], 0.839; in assay [6], 0.0761. Also, the composite z-score in the assay on Sam68 (KHDRBS1) was 1.33; in assay [7], -0.365; in [8], 0.721; in assay [9], 0.218; in assay [10], 0.993; in assay [11], 0.391. For the same compound, the composite z-score in [12] worked out at 0.532; in assay [13], 1.06; in assay [14], 1.05; in the assay with Lefty1, 1.13; in assay [16], 0.185. Also, the composite Z-score in [1] was -0.786 (inactive). The z-score is 1.13 in [15] and 0.806 (inactive) in assay [17].
With `CC(C)(C)OC(=O)CC[C@]1(C(N)=O)COC(c2ccc(OCCCO)cc2)=N1`, the composite z-score with Albumin (Bos taurus) is 0.617; in assay [2], 0.324; in [3], 0.357; in assay [4], 0.983; in [5], 2.97; in assay [6], 1.44. Besides, the composite z-score in the assay on Sam68 (KHDRBS1) was 1.21; in assay [7], 0.0555; in [8], -0.207; in assay [9], 1.3; in assay [10] it was 0.804; in assay [11] it was -0.0765. Further, the composite z-score in assay [12] was 0.29; in assay [13], 1.1; in [14], 1.13; in the assay on Lefty1, -1.08; in assay [16] it was 0.43. In addition, the composite Z-score in assay [1] was 1.43 (inactive). Besides, the results for the z-score in assay [15] and in [17] were -0.437 and -0.0436 (inactive), respectively.
Turning to `C=CCOC(=O)[C@H]1[C@@H]2C(=O)O[C@@H](c3ccccc3)[C@@H](c3ccccc3)N2[C@@H](c2ccc(OCCOC(=O)[C@H]3C[C@H]4C(=O)N[C@@H](Cc5ccccc5)C(=O)N4[C@H]3c3ccc(O)cc3)cc2)[C@]12C(=O)Nc1ccccc12`, the composite z-score is -0.757 with Albumin (Bos taurus); -0.0932 in [2]; -0.131 in assay [3]; 0.553 in assay [4]; 1.71 in assay [5]; 0.832 in assay [6]. The composite z-score worked out at 1.31 with Sam68 (KHDRBS1); 1.38 in [7]; 1.16 in [8]; 2.22 in [9]; 1.13 in assay [10]; 1.23 in assay [11]. Also, the composite z-score in assay [12] is 0.51; in [13], 1.46; in assay [14], 1.67; in the assay with Lefty1, 1.46; in assay [16] it was 0.654. In addition, in assay [1], the composite Z-score was 0.89 (inactive). For the same compound, the z-score was -1.58 in assay [15] and -2.01 (inactive) in assay [17].
Take `Cc1ccc(C2CC=C(C(=O)O)CN2S(=O)(=O)c2ccc(C)cc2)cc1` (stereo not given): the composite z-score with Albumin (Bos taurus) was 0.921; in assay [2], 0.0203; in [3], -0.0567; in assay [4], 0.78; in assay [5], 0.93; in [6], 0.953. For the same compound, the composite z-score with Sam68 (KHDRBS1) was 1.32; in [7], 0.193; in assay [8] it was 1.12; in assay [9], 1.26; in assay [10] it was 1.17; in assay [11], 0.286. Moreover, the composite z-score in [12] was determined as 0.566; in assay [13], 0.158; in [14], 0.0208; in the assay on Lefty1, 0.0504; in [16], 0.718. Further, in assay [1], the composite Z-score was -0.326 (inactive). Besides, the z-score in assay [15] was -1.23; in assay [17] it was 1.64 (inactive).
